We go through 69 compounds from ChEMBL document CHEMBL4513216, “Probing the Open Global Health Chemical Diversity Library for Multistage-Active Starting Points for Next-Generation Antimalarials” (ACS Infect Dis, 2020).

Molecules are shown by their SMILES. About 2,700 (4%) of roughly 68,000 compounds showed an effect of 50% or more. The full list was thinned out, with strong results kept by preference.

For the assay, the system named is Plasmodium berghei. The experiment in a line: Screen against P. berghei liver stage (PbLuc), transformed with Luciferase, at 2uM. The conditions noted are these: tested at 2 uM. Format: functional, HepG2.
As for `Cc1cnc(C)c(Oc2ccc(CN3CCCC3)cc2Cl)n1`, the INHIBITION is on record as -9.5%. Regarding `O=C(N[C@@H]1CN(Cc2cccs2)[C@@H]2CCCO[C@@H]21)C1CC1`, the INHIBITION is on record as 8.91%. On to `CCOc1ccc(CN2C(=O)CC3(CCCC3)C2=O)nc1`, for which the INHIBITION is -32.8%. For the compound `CCCS(=O)(=O)N[C@H]1CN(c2ncccc2C(N)=O)C[C@@H]1C(C)C`, the INHIBITION stood at -50.23%. Turning to `CCS(=O)(=O)Cc1ccn(-c2cccc(F)c2)n1`, the INHIBITION worked out at 6.82%. For `CN1CCN(S(=O)(=O)c2ccc(C(=O)N3CC[C@@H](O)C3)cc2)CC1=O`, the INHIBITION came out at -27.61%. For `O=C(CN1CCc2cncnc2C1)N1CCc2sccc2C1` the value was -27.59%.

For the compound `CN(CC(F)(F)F)C(=O)Cn1cc(NC(=O)C(C)(C)C)cn1`, the INHIBITION is listed as -48.48%.

Regarding `CC(C)CC(=O)NCC(O)c1c(F)cccc1F` (centres undefined), the INHIBITION stood at 14.96%.

Regarding `COCCN1CCc2ncnc(NC(C)C)c2CC1`, the INHIBITION is listed as 3.6%.

Turning to `O=C(c1ccncc1F)N1CCc2ncnc(C3CC3)c2CC1`, the INHIBITION stood at 21.67%.

For `CN1CCN(Cc2cn3c(n2)CN(Cc2ccncc2)CC3)CC1`, the INHIBITION was determined as 51.26%. For the compound `CCc1ccc(NS(=O)(=O)C=c2[nH]c(=O)n3cccc3c2=O)cc1`, the INHIBITION was -1.14%. `CCOC(=O)C1CCN(Cc2csc(-c3ccc(C)o3)n2)CC1`: the INHIBITION is -0.76%. Consider `CC1CS(=O)(=O)CCN1CCCc1ccc(Cl)cc1` (centres undefined), for which the INHIBITION is on record as -15.12%.

With `CC(CO)N(C)C(=O)c1cn(-c2ccc(Br)cc2)cn1` (centres undefined), the INHIBITION amounted to -33.03%. As to `CC(C)CNC(=O)Nc1ccc(CN2CCOC2=O)cc1`, the INHIBITION is -15.92%. For `CN(C)CCC1CCCCN1Cc1cnc(-c2ccccn2)nc1` (centres undefined) the value was 53.12%; for `OCCN1CCN(Cc2coc(-c3cccc(F)c3)n2)CC1`, 45.83%; for `O=C(CCN1CCCCO1)N1CCC(CO)(CCc2ccccc2)CC1`, 12.56%. On to `CC1(C)[C@@H]2CC=C(CN3CCCn4nc(CCC(=O)O)cc4C3)[C@H]1C2`, for which the INHIBITION was 6.88%. For `CCC(NC1CCCC1)c1ccc(S(C)(=O)=O)cc1` (centres undefined) the value was 58.65%; for `CN1CCN(CCCNC(=O)CCc2nc3cc(Br)cnc3[nH]2)CC1`, 12.87%. Regarding `CCOC(=O)c1cnn(C2CCN(C(=O)CC(C)(C)C)CC2)c1N`, the INHIBITION was -40.25%. As for `O=C(c1ccc2c(c1)OCO2)N1CCC[C@]2(C[C@H](OCC3CC3)CO2)C1`, the INHIBITION is recorded as 10.43%.

As for `COc1ccc(OCC(C)NS(C)(=O)=O)cc1` (centres undefined), the INHIBITION is recorded as 37.05%.

With `CN(Cc1ccccn1)C(C(=O)O)c1ccc2c(c1)OCO2` (centres undefined), the INHIBITION amounted to 13.86%. Regarding `O=C(Nc1ccccc1-c1ccccc1)N1C[C@@H]2CNC[C@]2(C(=O)O)C1`, the INHIBITION stood at 14.54%. Consider `Cc1ccccc1CC(=O)N[C@@H]1CCC[C@@H](N2CCNC(=O)C2)[C@@H]1O`, for which the INHIBITION is recorded as 29.06%. `Cc1ncc2c(n1)CN(Cc1nnc(-c3ccccc3)o1)CC2`: the INHIBITION is recorded as 33.5%. As for `O=C(NCCOC1CCCC1)c1ccc(-c2ccco2)[nH]c1=O`, the INHIBITION worked out at -40.62%. With `Cc1ccc(-c2n[nH]cc2CNCCn2cccn2)o1`, the INHIBITION was found to be 7.85%. With `Cc1[nH]n(C)c2nc(=O)cc(C(F)(F)C(F)(F)F)c1-2`, the INHIBITION is -69.92%. For `Cc1nccn1-c1ccc(C(C)NCc2cccn2C)cc1` (centres undefined) the value was -28.15%; for `COc1cccc(Cn2cc(C3=CCN(CCO)CC3)cn2)c1`, 13.24%; for `COCC1Cn2nnc(-c3cnn(C)c3)c2CN1Cc1ccc(C)o1` (centres undefined), 56.76%.

Turning to `COC(=O)c1cccc(S(=O)(=O)NC(=O)CC2CCCC2)c1`, the INHIBITION was -30.66%.

On to `CN1CCc2ccc(NCc3cscn3)cc2C1=O`, for which the INHIBITION was 36.28%.

Regarding `O=C(CN1CCCC(O)C1)NC(=O)NCc1cccs1` (centres undefined), the INHIBITION came to -4.29%. With `COc1cccc(CC(=O)N2CCCC2c2nc(C)c(C)c(O)n2)c1` (centres undefined), the INHIBITION is listed as 55.74%. As for `Fc1cccnc1Oc1cc(F)c(CN2CCCC2)c(Cl)c1`, the INHIBITION came to -42.73%. As for `Cc1ncc(CN2CCN(C(=O)N(C)C)[C@@H]3CS(=O)(=O)C[C@@H]32)cn1`, the INHIBITION was found to be 55.99%.

Take `Cc1nc(CCNC(=O)NC2CCCc3c2cnn3CCO)cs1` (centres undefined): the INHIBITION is reported as -47.76%. For `Cc1cn2nc(N3CCCC3C(=O)N3CCSCC3)sc2n1` (centres undefined) the value was 55.36%; for `COC(=O)C1CCN(C(=O)Cn2ccc(-c3ccccc3)n2)CC1`, -7.16%. As to `CC(C)CCN1C[C@@H]2OCCN(c3ncc(F)cn3)[C@@H]2C1`, the INHIBITION is recorded as 29.74%. For `Cc1ccccc1[C@@H]1CN(CCCS(=O)(=O)N(C)C)C[C@H]1C(=O)O`, the INHIBITION stood at 52.3%. As to `O=C(c1cc[nH]n1)N1CCC2(CC1)CC(Oc1cccnc1)CO2` (centres undefined), the INHIBITION is on record as -0.83%.

Turning to `COCC1CN(c2ccc(Cl)cc2C#N)CCO1` (centres undefined), the INHIBITION was 29.3%. `Cc1cc(C2CCCN2C(=O)CN2C(=O)OC(C)(C)C2=O)on1` (centres undefined): the INHIBITION came to 40.83%. Regarding `C[S+]([O-])c1nncn1CC(=O)c1ccc2c(c1)CCO2` (centres undefined), the INHIBITION is -0.75%. `CSCC(=O)N1CCCC(n2ccnc2C(C)C)C1` (centres undefined): the INHIBITION stood at -47.97%. For `O=C(c1cccc(=O)[nH]1)N(Cc1ccsc1)CC1CCCO1` (centres undefined) the value was -2.31%; for `CCc1nsc(NC2CCOC3(CCCC3)C2)n1` (centres undefined), -9.6%. For `O=c1c2cccc(F)c2ncn1CCN1CCNCC1` the value was 65.76%. Consider `CCN(Cc1ccoc1)C(=O)C1CCN(C(=O)OC(C)(C)C)C1` (centres undefined), for which the INHIBITION is 30.25%.

For `Cn1nnc2c(N3CC(C(=O)NCc4cccs4)C3)ncnc21`, the INHIBITION is recorded as 41.71%. For `c1ccc(-c2nc(CNC3CCc4ncnn4C3)cs2)cc1` (centres undefined) the value was -7.88%. Consider `O=C([C@@H]1CCO[C@@H]2CCN(CC3CC3)C[C@H]21)N1CCCCO1`, for which the INHIBITION worked out at 57.07%. For `O=C(NCCOCCO)[C@@]12CNC[C@@H]1CN(C1CCCC1)C2` the value was 45.82%. For `c1ccc(CN2CCCC(CNc3ncnc4c3CCNCC4)C2)cc1` (centres undefined) the value was 29.87%; for `CS(=O)(=O)CCCNC1(c2cccc(Cl)c2)CCCC1`, 17.2%. For the compound `CN(Cc1ccsc1)C(=O)CN1CCOC(Cn2cncn2)C1` (centres undefined), the INHIBITION is listed as 46.09%. Turning to `CCc1n[nH]c(NC(=O)c2ccc(Cl)cn2)c1Br`, the INHIBITION is reported as -3.87%. For `COc1ccc(SC(C)C(=O)N2CCC(NC(=O)C3CC3)CC2)cc1` (centres undefined) the value was 61.74%; for `O=C(O)CSc1nnc(-c2cn[nH]c2)n1-c1ccccc1Cl`, 37.77%. With `N#Cc1cccnc1N1CCN(C(=O)c2cccs2)CC1`, the INHIBITION is given as 23.76%. As to `Cc1noc(C)c1-c1cncc(C2CCCN2Cc2cc[nH]n2)n1` (centres undefined), the INHIBITION is listed as 46.98%. `CC(C)NC(=O)CC(C)NCc1cc(Cl)ccc1F` (centres undefined): the INHIBITION was determined as 52.51%.
